# The full list was thinned out, with the strongest signals kept by preference.
# B1: Cohesin-marm-DC-ASGPR (protein)
# chain: LDITSHHHHHHDDLDAVRIKVDTVNAKPGDTVRIPVRFSGIPSKGIANCDFVYSYDPNVLEIIEIEPGDIIVDPNPDKSFDTAVYPDRKIIVFLFAEDSGTGAYAITKDGVFATIVAKVKEGAPNGLSVIKFVEVGGFANNDLVEQKTQFFDGGVNVGDTTEPATPTTPVTTPTTTDDLDAASSKFQRDLVTLRTDFSNFTSNTLAEIQALTSQGSSLQETIASLKAEVEGHKQELQAGASELQEHNKQKAHLGRCPHTCVCPSSFVCVPVHSEILLRVQQLVQDLNKLSCQVAILKNNATTERTCCPINWVEHQGSCYWFSRSGKTWPEAERYCQLENTHLVVINSREEQNFVQAHLGSAYTWMGLSDPEGVWKWVDGTDYSSGFQNWKPGQPDDWQGHGLGGGEDCAHFHPDGRWNDDVCQRSYHWVCEAGLTQASQDSHAS
# B2: Surfactant Protein D (rat); Neck + Carbohydrate Recognition Domain (NCRD) (Rattus norvegicus) (protein)
# chain: MLLFLLSALVLLTQPLGYLEAEMKTYSHRTMPSACTLVMCSSVESGLPGRDGRDGREGPRGEKGDPGLPGAAGQAGMPGQAGPVGPKGDNGSVGEPGPKGDTGPSGPPGPPGVPGPAGREGALGKQGNIGPQGKPGPKGEAGPKGEVGAPGMQGSAGARGAGPKGERGVPGERGVPGNTGAAGSAGAMGPQGSPGARGPPGLKGDKGIPGDKGAKGESGLPDVASLRQQVEALQGQVQHLQAAFSQYKKVELFPNGQSVGEKIFKTAGFVKPFTEAQLLCTQAGGQLASPRSAAENAALQQLVVAKNEAAFLSMTDSKTEGKFTYPTGESLVYSNWAPGEPNDDGGSEDCVEIFTNGKWNDRACGEKRLVVCEF
# B3: Flo11 (Saccharomyces cerevisiae), Q1H8S8 (protein)
# chain: MGSSHHHHHHSSGLVPRGSHMFPTALVPRGSSEGTSCNSIVNGCPNLDFNWHMDQQNIMQYTLDVTSVSWVQDNTYQITIHVKGKENIDLKYLWSLKIIGVTGPKGTVQLYGYNENTYLIDNPTDFTATFEVYATQDVNSCQVWMPNFQIQFEYLQGSAAQYASSWQWGTTSFDLSTGCNNYDNQGHSQTDFPGFYWNIDCDNNCGGTKSS
# What was measured:
# Assay in all cases: glycan array binding signal (z-score within array); higher = stronger binding
# Details in all cases: glycan notation: IUPAC condensed, linker removed
# [1] = target: Neu5Ac(a2-8)Neu5Ac(a2-8)Neu5Ac(a2-8)Neu5Ac(a2-3)[GalNAc(b1-4)]Gal(b1-4)Glc
# Outline: (§1)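 The Consortium for Functional Glycomics database supplied 3228 glycan arrays, of which those lacking an available protein sequence were dropped. The binding signal, a within-array Z-score, was averaged across arrays of the same protein sequence and across linkers. Negative scores can be read as non-binding.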
# [2] = target: Neu5Gc(a2-3)Gal(b1-3)GlcNAc
# Outline: as §1
# [3] = target: Fuc(a1-2)Gal(b1-4)GlcNAc(b1-3)Gal(b1-4)GlcNAc
# Outline: as §1
# [4] = target: Fuc(a1-3)[Gal(b1-4)]GlcNAc6S
# Outline: as §1
# [5] = target: Gal(a1-4)Gal(b1-4)Glc
# Outline: as §1
# [6] = target: Gal(a1-4)GlcNAc
# Outline: as §1
# [7] = target: Gal(b1-3)GlcNAc(b1-3)Gal(b1-4)Glc
# Outline: as §1
# [8] = target: Gal(b1-4)GalNAc(b1-3)[Fuc(a1-2)]Gal(b1-4)GlcNAc
# Outline: as §1
# [9] = target: GlcNAc(b1-4)GlcNAc(b1-4)GlcNAc(b1-4)GlcNAc(b1-4)GlcNAc(b1-4)GlcNAc
# Outline: as §1
# [10] = target: Man(a1-2)Man(a1-2)Man(a1-6)[Man(a1-3)]Man
# Outline: as §1
# [11] = target: Man(a1-2)Man(a1-3)[Man(a1-2)Man(a1-6)]Man
# Outline: as §1
# [12] = target: Man(a1-2)Man(a1-3)[Man(a1-2)Man(a1-6)]Man(a1-6)[Man(a1-2)Man(a1-2)Man(a1-3)]Man
# Outline: as §1
# [13] = target: Man(a1-2)Man(a1-6)[Man(a1-3)]Man(a1-6)[Man(a1-2)Man(a1-2)Man(a1-3)]Man
# Outline: as §1
# [14] = target: Man(a1-2)Man(a1-6)[Man(a1-3)]Man(a1-6)[Man(a1-2)Man(a1-2)Man(a1-3)]Man(b1-4)GlcNAc(b1-4)GlcNAc
# Outline: as §1
# [15] = target: Man(a1-6)Man
# Outline: as §1
# [16] = target: Neu5Ac(a2-3)Gal(b1-3)GalNAc(b1-3)Gal(a1-4)Gal(b1-4)Glc
# Outline: as §1
# [17] = target: Neu5Ac(a2-3)Gal(b1-3)GalNAc(b1-3)Gal(b1-4)GlcNAc
# Outline: as §1
# [18] = target: Neu5Ac(a2-3)Gal(b1-4)GlcNAc(b1-2)Man(a1-3)[Neu5Ac(a2-6)Gal(b1-4)GlcNAc(b1-2)Man(a1-6)]Man(b1-4)GlcNAc(b1-4)GlcNAc
# Outline: as §1
# [19] = target: Neu5Ac(a2-3)Gal(b1-4)[Fuc(a1-3)]GlcNAc
# Outline: as §1
# [20] = target: Neu5Ac(a2-6)Gal(b1-4)GlcNAc(b1-2)Man(a1-3)[Neu5Ac(a2-6)Gal(b1-4)GlcNAc(b1-2)Man(a1-6)]Man(b1-4)GlcNAc(b1-4)GlcNAc
# Outline: as §1
# [21] = target: Neu5Ac(a2-6)Gal(b1-4)GlcNAc(b1-3)Gal(b1-4)GlcNAc
# Outline: as §1
# [22] = target: Neu5Ac(a2-8)Neu5Ac(a2-8)Neu5Ac(a2-3)Gal(b1-4)Glc
# Outline: as §1
# [23] = target: Fuc(a1-3)[Gal3S(b1-4)]GlcNAc6S
# Outline: as §1
# [24] = target: Fuc(a1-3)[Neu5Ac(a2-3)]Gal(b1-4)GlcNAc(b1-3)GalNAc
# Outline: as §1
# [25] = target: Gal(b1-3)GalNAc(b1-4)[Neu5Ac(a2-3)]Gal(b1-4)Glc
# Outline: as §1
# [26] = target: Gal(b1-3)[Fuc(a1-4)]GlcNAc(b1-3)Gal(b1-4)[Fuc(a1-3)]GlcNAc
# Outline: as §1
# [27] = target: Gal(b1-4)Glc6S
# Outline: as §1
# [28] = target: Gal(b1-4)GlcNAc(b1-2)Man(a1-6)Man(b1-4)GlcNAc(b1-4)GlcNAc
# Outline: as §1
# [29] = target: Gal(b1-4)GlcNAc(b1-2)Man(a1-6)[Man(a1-3)]Man(b1-4)GlcNAc(b1-4)GlcNAc
# Outline: as §1
# [30] = target: Gal(b1-4)GlcNAc(b1-6)[Gal(b1-3)]GalNAc
# Outline: as §1
# [31] = target: Gal3S(b1-3)[Fuc(a1-4)]GlcNAc
# Outline: as §1
# [32] = target: GalNAc(b1-3)Gal
# Outline: as §1
# [33] = target: GalNAc(b1-3)Gal(a1-4)Gal(b1-4)GlcNAc
# Outline: as §1
# [34] = target: GlcNAc(a1-4)Gal(b1-4)GlcNAc(b1-3)Gal(b1-4)[Fuc(a1-3)]GlcNAc(b1-3)Gal(b1-4)[Fuc(a1-3)]GlcNAc
# Outline: as §1
# [35] = target: GlcNAc(b1-2)Man(a1-3)[GlcNAc(b1-2)Man(a1-6)]Man(b1-4)GlcNAc(b1-4)GlcNAc
# Outline: as §1
# [36] = target: GlcNAc(b1-3)Gal(b1-4)Glc
# Outline: as §1
# [37] = target: Kdn(a2-3)Gal(b1-4)GlcNAc
# Outline: as §1
# [38] = target: Man(a1-2)Man(a1-2)Man(a1-3)Man
# Outline: as §1
# [39] = target: Man(a1-3)[Man(a1-6)]Man
# Outline: as §1
# [40] = target: Neu5Ac(a2-3)Gal(b1-3)[Neu5Ac(a2-3)Gal(b1-4)]GlcNAc
# Outline: as §1
# [41] = target: Neu5Ac(a2-6)Gal(b1-4)Glc
# Outline: as §1
# [42] = target: Neu5Ac(a2-8)Neu5Ac(a2-3)[GalNAc(b1-4)]Gal(b1-4)Glc
# Outline: as §1
# [43] = target: Neu5Ac9Ac(a2-3)Gal(b1-3)GlcNAc
# Outline: as §1
# [44] = target: Neu5Ac9Ac(a2-6)Gal(b1-4)GlcNAc
# Outline: as §1
# [45] = target: Neu5Gc(a2-3)Gal(b1-4)[Fuc(a1-3)]GlcNAc
# Outline: as §1
binder,measurement,setting,value
B1,glycan array binding signal (z-score),[1],5.27
same,glycan array binding signal (z-score),[2],-0.264
B2,glycan array binding signal (z-score),[3],-0.183
same,glycan array binding signal (z-score),[4],0.145
same,glycan array binding signal (z-score),[5],-0.276
same,glycan array binding signal (z-score),[6],-0.242
same,glycan array binding signal (z-score),[7],-0.194
same,glycan array binding signal (z-score),[8],-0.02
same,glycan array binding signal (z-score),[9],-0.108
same,glycan array binding signal (z-score),[10],4.11
same,glycan array binding signal (z-score),[11],3
same,glycan array binding signal (z-score),[12],13.2
same,glycan array binding signal (z-score),[13],4.18
same,glycan array binding signal (z-score),[14],8.4
same,glycan array binding signal (z-score),[15],-0.223
same,glycan array binding signal (z-score),[16],-0.176
same,glycan array binding signal (z-score),[17],-0.198
same,glycan array binding signal (z-score),[18],-0.117
same,glycan array binding signal (z-score),[19],0.004
same,glycan array binding signal (z-score),[20],0.111
same,glycan array binding signal (z-score),[21],-0.105
same,glycan array binding signal (z-score),[22],-0.048
B3,glycan array binding signal (z-score),[3],-0.01
same,glycan array binding signal (z-score),[23],1.26
same,glycan array binding signal (z-score),[24],3.1
same,glycan array binding signal (z-score),[25],2.88
same,glycan array binding signal (z-score),[26],-0.502
same,glycan array binding signal (z-score),[27],-0.505
same,glycan array binding signal (z-score),[28],-0.507
same,glycan array binding signal (z-score),[29],-0.506
same,glycan array binding signal (z-score),[30],-0.482
same,glycan array binding signal (z-score),[31],-0.502
same,glycan array binding signal (z-score),[32],3.63
same,glycan array binding signal (z-score),[33],4.27
same,glycan array binding signal (z-score),[34],0.071
same,glycan array binding signal (z-score),[35],-0.505
same,glycan array binding signal (z-score),[36],1.26
same,glycan array binding signal (z-score),[37],-0.496
same,glycan array binding signal (z-score),[38],-0.505
same,glycan array binding signal (z-score),[39],-0.502
same,glycan array binding signal (z-score),[16],3.08
same,glycan array binding signal (z-score),[40],-0.511
same,glycan array binding signal (z-score),[41],-0.507
same,glycan array binding signal (z-score),[42],3.67
same,glycan array binding signal (z-score),[43],-0.505
same,glycan array binding signal (z-score),[44],-0.494
same,glycan array binding signal (z-score),[45],3.45
